Several values for one entry are separate records, joined by “and”; a condition that tells them apart may be missing. Equal values may be shown once. Hit rate of the full screen: of about 5,500 compounds, about 2,000 (36%) were called active. Another 18% or so got no clear call; they are omitted. No stated cut-off is given here; in the data, active means normalized growth mostly below about 0.91 (no sharp cut-off); inconclusive means no clear call, values can overlap the other calls; inactive means mostly above about 0.92. Some of the results follow.
Assay: chemical genetic growth profiling, strain panel (AID 1159580);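 further: tested at 20 µM; growth read once vehicle control cultures reached saturation at 30 °C; 1 = growth at the plate median or of vehicle wells; lower values mean less growth of the strain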
Details: S. cerevisiae deletion strains, growth OD

Measured: normalized growth

CCCC(=O)Nc1ccc(OCC(O)CNC(C)C)c(C(C)=O)c1 (stereo unspecified)
inactive: locus YAL013W, strain DEP1, hits give low values 1.02 | locus YAL021C, strain ccr4, hits give low values 1 | locus YAL026C, strain drs2, hits give low values 1.03 | locus YAL030W, strain snc1, hits give low values 1.02 | locus YBL061C, strain skt5, hits give low values 1.02 | locus YBR009C, strain hhf1, hits give low values 1 | locus YBR021W, strain FUR4, hits give low values 1.02 | locus YBR023C, strain chs3, hits give low values 1.02 | locus YBR171W, strain sec66, hits give low values 1.02 | locus YBR229C, strain ROT2, hits give low values 1.01 | locus YBR231C, strain swc5, hits give low values 1.04 | locus YBR279W, strain paf1, hits give low values 1.02 | locus YCL011C, strain gbp2, hits give low values 1.03 | locus YCL016C, strain dcc1, hits give low values 1.03 | locus YCL029C, strain bik1, hits give low values 1.02 | locus YCL069W, strain vba3, hits give low values 1.02 | locus YCR088W, strain abp1, hits give low values 1.01 | locus YDL005C, strain med2, hits give low values 1.01 | locus YDL035C, strain GPR1, hits give low values 1.02 | locus YDL040C, strain nat1, hits give low values 1 | locus YDL074C, strain BRE1, hits give low values 1.05 | locus YDL101C, strain DUN1, hits give low values 1.02 | locus YDL134C, strain PPH21, hits give low values 1.01 | locus YDL185W, strain tfp1, hits give low values 1.02 | locus YDL192W, strain arf1, hits give low values 1.02 | locus YDR001C, strain nth1, hits give low values 1.02 | locus YDR069C, strain doa4, hits give low values 1.01 | locus YDR101C, strain arx1, hits give low values 1.01 | locus YDR137W, strain rgp1, hits give low values 1.01 | locus YDR150W, strain NUM1, hits give low values 1.02 | locus YDR159W, strain sac3, hits give low values 0.984 | locus YDR162C, strain NBP2, hits give low values 1.01 | locus YDR195W, strain ref2 0.999 | locus YDR297W, strain sur2, hits give low values 1.01 | locus YDR318W, strain mcm21, hits give low values 1.02 | locus YDR334W, strain swr1, hits give low values 1.01 | locus YDR335W, strain msn5, hits give low values 1.01 | locus YDR388W, hits give low values 1.01 | locus YDR392W, strain spt3, hits give low values 0.995 | locus YDR502C, strain sam2, hits give low values 1.02 | locus YEL003W, strain gim4, hits give low values 1.02 | locus YEL037C, strain rad23, hits give low values 1.02 | locus YEL061C, strain CIN8 (second series), hits give low values 1.04 | locus YEL061C, strain CIN8, hits give low values 1.01 | locus YER015W, strain faa2, hits give low values 1.01 | locus YER016W, strain bim1, hits give low values 1.03 | locus YER110C, hits give low values 1.02 | locus YER111C, strain swi4, hits give low values 1.01 | locus YER155C, strain BEM2 (second series), hits give low values 0.985 | locus YER155C, strain BEM2, hits give low values 1.02 | locus YER167W, strain BCK2, hits give low values 1.04 | locus YFR010W, strain ubp6, hits give low values 1.01 | locus YGL078C, strain dbp3, hits give low values 1.01 | locus YGL086W, strain mad1, hits give low values 0.996 | locus YGL167C, strain pmr1, hits give low values 1.02 | locus YGL173C, strain kem1, hits give low values 1.02 | locus YGL227W, strain vid30, hits give low values 1.03 | locus YGL240W, strain doc1, hits give low values 0.984 | locus YGL248W, strain PDE1, hits give low values 1.01 | locus YGL253W, strain hxk2, hits give low values 1.01 | locus YGR078C, strain PAC10, hits give low values 1.03 | locus YGR135W, strain pre9, hits give low values 1.02 | locus YGR229C, strain SMI1, hits give low values 1.03 | locus YGR252W, strain gcn5, hits give low values 0.965 | locus YHR013C, strain ard1, hits give low values 1.02 | locus YHR027C, strain rpn1, hits give low values 1.02 | locus YHR030C, strain SLT2, hits give low values 1.01 and 1.04 | locus YHR079C, strain IRE1 (second series), hits give low values 1.02 | locus YHR079C, strain IRE1, hits give low values 1.01 | locus YHR094C, strain hxt1, hits give low values 1.01 | locus YHR129C, strain ARP1, hits give low values 1.01 | locus YHR142W, strain chs7, hits give low values 1.04 | locus YHR200W, strain rpn10, hits give low values 1.02 | locus YIL066C, strain RNR3, hits give low values 1.02 | locus YIL073C, strain SPO22, hits give low values 1.05 | locus YIL125W, strain kgd1, hits give low values 1.01 | locus YIR030C, strain dcg1, hits give low values 1.02 | locus YJL092W, strain hpr5, hits give low values 1.01 | locus YJL095W, strain BCK1 (second series), hits give low values 1.02 | locus YJL095W, strain BCK1, hits give low values 1.03 and 1.01 | locus YJL115W, strain asf1, hits give low values 1.01 | locus YJL129C, strain trk1, hits give low values 1.01 | locus YJL134W, strain LCB3, hits give low values 1.01 | locus YJL154C, strain vps35, hits give low values 1.01 | locus YJL164C, strain tpk1, hits give low values 0.999 | locus YJL166W, strain qcr8, hits give low values 1.01 | locus YJL168C, strain set2, hits give low values 1.02 | locus YJL187C, strain SWE1 (second series), hits give low values 1.02 | locus YJL187C, strain SWE1, hits give low values 1.02 | locus YJR043C, strain POL32, hits give low values 1.05 | locus YJR066W, strain TOR1, hits give low values 0.957

Reference: PubChem BioAssay AID1159580 (chemical genetic matrix, 2015)
